Results reported in PubChem BioAssay (NCI).
This is part of a sample that, as a whole, favours compounds with a hit. Of some 83,000 tested, about 20% had one in any assay.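 Activity criterion: percent growth below 10, measured after cells in 96-well plates were exposed to a single compound concentration for 48 hours.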 The source made the active and inactive calls.

Key:
Assay in all cases: NCI-60 one-dose screen, 48 h (100 = growth as untreated, 0 = no growth, -100 = all killed)
Details in all cases: 10 µM unless noted
SK-MEL-2 melanoma = test system: SK-MEL-2 melanoma
EKVX NSCLC = test system: EKVX NSCLC
SN12C renal = test system: SN12C renal
UO-31 renal = test system: UO-31 renal
TK-10 renal = test system: TK-10 renal
ACHN renal = test system: ACHN renal
CAKI-1 renal = test system: CAKI-1 renal
A498 renal = test system: A498 renal
CCRF-CEM leukemia = test system: CCRF-CEM leukemia
SR leukemia = test system: SR leukemia
RPMI-8226 leukemia = test system: RPMI-8226 leukemia
OVCAR-8 ovarian = test system: OVCAR-8 ovarian
OVCAR-5 ovarian = test system: OVCAR-5 ovarian
OVCAR-4 ovarian = test system: OVCAR-4 ovarian
SK-OV-3 ovarian = test system: SK-OV-3 ovarian
IGROV1 ovarian = test system: IGROV1 ovarian
OVCAR-3 ovarian = test system: OVCAR-3 ovarian
HS 578T breast = test system: HS 578T breast
NCI/ADR-RES ovarian = test system: NCI/ADR-RES ovarian

SMILES	growth (SK-MEL-2 melanoma)	growth (EKVX NSCLC)	growth (SN12C renal)	growth (UO-31 renal)	growth (TK-10 renal)	growth (ACHN renal)	growth (CAKI-1 renal)	growth (A498 renal)	growth (CCRF-CEM leukemia)	growth (SR leukemia)	growth (RPMI-8226 leukemia)	growth (OVCAR-8 ovarian)	growth (OVCAR-5 ovarian)	growth (OVCAR-4 ovarian)	growth (SK-OV-3 ovarian)	growth (IGROV1 ovarian)	growth (OVCAR-3 ovarian)	growth (HS 578T breast)	growth (NCI/ADR-RES ovarian)
Cc1ccc(Cl)c(NS(=O)(=O)c2ccc(-c3cnc(C4CC4)o3)cc2)c1	56.9% (inactive)	31.4% (inactive)	60.7% (inactive)	44.3% (inactive)	68.5% (inactive)	36% (inactive)	36.6% (inactive)	-5.72% (active)	14.1% (inactive)	15.7% (inactive)	18.8% (inactive)	28.1% (inactive)	26.4% (inactive)	48.3% (inactive)	44.5% (inactive)	27% (inactive)	-1.26% (active)	13.5% (inactive)	19.5% (inactive)
CC(C)(C)n1cc(-c2ccnc(NCCCNS(=O)(=O)c3ccccc3)c2)c(-c2ccccc2)n1	98.7% (inactive)	70.7% (inactive)	78.2% (inactive)	59% (inactive)	94.1% (inactive)	97.2% (inactive)	80.9% (inactive)	39.7% (inactive)	42.6% (inactive)	31.7% (inactive)	65.5% (inactive)	68.9% (inactive)	94% (inactive)	70.4% (inactive)	85.1% (inactive)	78.3% (inactive)	83.9% (inactive)	96% (inactive)	74.6% (inactive)
CN(C)CC1C(=O)O[C@H]2[C@H]1CC/C(COC(=O)c1cc3ccccc3[nH]1)=C\CC[C@@]1(C)O[C@@H]21 (some centres not stated)	-55% (active)	-27.4% (active)	-22.1% (active)	-92.7% (active)	-89.2% (active)	-82.4% (active)	-14.4% (active)	5.21% (active)	1.08% (active)	-13.6% (active)	-15.7% (active)	-45.6% (active)	-5.25% (active)	-9.35% (active)	65.1% (inactive)	-41.2% (active)	-82.7% (active)	-3.98% (active)	-30.8% (active)
CCCCCc1nc2c(c3c1CCCC3)CCCC2	80% (inactive)	77.1% (inactive)	93.3% (inactive)	47% (inactive)	77.2% (inactive)	82.9% (inactive)	60.9% (inactive)	84.3% (inactive)	59.9% (inactive)	31.8% (inactive)	0.398% (active)	59.8% (inactive)	67.2% (inactive)	70.7% (inactive)	80.7% (inactive)	61.7% (inactive)	69.8% (inactive)	65% (inactive)	48.3% (inactive)
C=C1C(=O)O[C@H]2[C@H]1CC/C(CNC(=O)/C=C/c1ccc(Cl)cc1Cl)=C\CC[C@@]1(C)O[C@@H]21	-13.8% (active)	-35.8% (active)	-43.4% (active)	-90.2% (active)	-88.8% (active)	-79.9% (active)	-31.2% (active)	-3.46% (active)	-30.7% (active)	-28.8% (active)	-33.1% (active)	-28.7% (active)	-31.9% (active)	-52.7% (active)	20.3% (inactive)	-32.7% (active)	-100% (active)	-4.31% (active)	2.07% (active)
COc1cccc(-c2nn(-c3ccccc3)cc2-c2ccnc(NCCCNC(=O)c3ccc(F)cc3)c2)c1	51.6% (inactive)	44.5% (inactive)	62.6% (inactive)	40.5% (inactive)	57.8% (inactive)	71% (inactive)	52.4% (inactive)	31% (inactive)	38.6% (inactive)	-14.2% (active)	38.2% (inactive)	45.9% (inactive)	85.4% (inactive)	42.1% (inactive)	48.2% (inactive)	47.5% (inactive)	37.7% (inactive)	61.4% (inactive)	14.4% (inactive)
O=C(c1ccc(Nc2nccc(NCCCCNc3ccnc4cc(Cl)ccc34)n2)cc1)N1CCCCC1	68.7% (inactive)	67.5% (inactive)	67.4% (inactive)	73.9% (inactive)	91.5% (inactive)	37.8% (inactive)	86.1% (inactive)	68% (inactive)	-11.8% (active)	-27.3% (active)	8.24% (active)	23% (inactive)	91.9% (inactive)	49% (inactive)	97.7% (inactive)	46.5% (inactive)	36.6% (inactive)	65% (inactive)	89% (inactive)
O=Cc1ccc(O)c2ncccc12	71.2% (inactive)	66.1% (inactive)	35.2% (inactive)	34.8% (inactive)	94% (inactive)	110% (inactive)	48.6% (inactive)	106% (inactive)	-40.7% (active)	-41.3% (active)	-39.8% (active)	9.03% (active)	50.3% (inactive)	5.69% (active)	97.7% (inactive)	4% (active)	-15.2% (active)	41.6% (inactive)	-1% (active)
